Measured values reported in PubChem BioAssay (NCATS).
Results filed as inconclusive are left out. A call without a number means that no potency is given here. Calls of active or inactive are those of the source. Calls follow the shape of the dose curve; as a rule, active = well fitted inhibition curve with a large enough effect; inconclusive = small, poorly fitted or top-dose-only effect; inactive = no such curve, though single readings can be large or run the other way.

experiment: Primary qHTS for small molecule stabilizers of the endoplasmic reticulum resident proteome: Secreted ER Calcium Modulated Protein (SERCaMP) assay (AID 1508630); details: SH-SY5Y GLuc-SERCaMP (Gaussia luciferase released on ER calcium loss) secretion, thapsigargin, luminescence; series mostly up to 38.4 µM
From the text: Assay Provider: Brandon K. Harvey Ph.D.
National Institute on Drug Abuse, National Institutes of Health, Baltimore, MD
Endoplasmic reticulum (ER) dysregulation is associated with human pathologies including neurodegenerative, cardiovascular, muscular, and diabetic conditions. Maintenance of ER calcium is critical for functions of the ER and its depletion can lead to loss of ER resident proteins, in a process termed exodosis. Therapeutic compounds capable of attenuating the redistribution of ER proteins under pathological conditions may slow or stop disease progression. To identify such compounds, we performed a quantitative high-throughput screen (qHTS) using the SERCaMP assay, which monitors secretion of ER resident proteins triggered by calcium depletion.
SERCaMP was initially developed as a reporter of ER calcium homeostasis using a Gaussia luciferase with a modified signal peptide and carboxy-terminus (GLuc-SERCaMP), modifications that confer secretion of the reporter in response to ER calcium depletion (Henderson et al., 2014). The assay was used to screen 9,501 compounds, including a collection of drugs approved by the FDA (US), EMA (EU), NHI (Japan), and HC (Canada) regulatory agencies (Huang et al., 2011). Since the SERCaMP reporter reflects the exodosis phenomenon (Trychta et al., 2018a), compounds identified in the screen have the potential to prevent exodosis by different mechanisms such as stabilizing ER calcium or augmenting ERS retrieval.
1. Henderson, M.J., Wires, E.S., Trychta, K.A., Richie, C.T., and Harvey, B.K. (2014). SERCaMP: a carboxy-terminal protein modification that enables monitoring of ER calcium homeostasis. Mol Biol Cell 25, 2828-2839.
2. Huang, R., Southall, N., Wang, Y., Yasgar, A., Shinn, P., Jadhav, A., Nguyen, D.T., and Austin, C.P. (2011). The NCGC pharmaceutical collection: a comprehensive resource of clinically approved drugs enabling repurposing and chemical genomics. Sci Transl Med 3, 80ps16.
3. Trychta, K.A., Back, S., Henderson, M.J., and Harvey, B.K. (2018a). KDEL Receptors Are Differentially Regulated to Maintain the ER Proteome under Calcium Deficiency. Cell Rep 25, 1829-1840 e1826.
SEQUENCE No. (1, 2, 3, etc.); […] (e.g., Cells, Incubation, Reagent, etc.); VALUE and DESCRIPTION.
1; Reagent; 5 uL; 1000 SH-SY5Y cells per wells
3; Compound; 23 nL; Control inhibitor / compound library
5; Reagent; 100 nM; Thapsigargin
7; Reagent; 1 uL; 0.5x coelenterazine
8; Detection; Luminescence; ViewLux imaging system
NOTES (numbers refer to sequence above)
1; SH-SY5Y human neuroblastoma cells stably expressing GLuc-SERCaMP (SH-SY5Y-GLuc-ASARTDL) cells were seeded in 1,536 well white tissue culture treated plates (Corning, Cat# 7464) in DMEM-high glucose-sodium pyruvate (ThermoFisher Scientific, Cat #10569) supplemented with 10% bovine growth serum (Hyclone), 10 U/ml penicillin (Gibco), 10 ug/ml streptomycin (Gibco), and 20 mM HEPES.
2; Assay plates were incubated for 5 hour at 37C in a humidified incubator containing 5% CO2.
3; qHTS libraries (23 nl, final concentrations of 1.53 uM, 7.67 uM, 38.3 uM) or controls (neutral control: DMSO, positive control: dantrolene) were added using a Kalypsis pin-tool Robotic System equipped with 1536 pinheads.
4; Cells were then incubated for 16 hours at 37C, 5% CO2.
5; Thapsigargin was added at 100 nM to deplete ER calcium stores.
6; Cells were incubated for 4 hour (37 °C, 5% CO2)
7; Gaussia luciferase in the medium was measured by adding 1 ul of 0.5x coelenterazine (final concentration 0.07x) prepared in Gaussia Luciferase Glow Assay Buffer (Pierce), without addition of the Cell Lysis Buffer Reagent.
8; Luminescence was measured using a ViewLux […] CCD imaging system (Perkin Elmer) equipped with clear filters. […] The same controls were also used for the calculation of the Z' factor, a measure of assay quality control, as previously described (Zhang et al., 1999). […]

Row | Compound | Potency
1 | COC(C)(C)CCCC(C)C/C=C/C(C)=C/C(=O)OC(C)C (stereo not given) | inactive
2 | C1=C2CCCN[C@H]2[C@@H]2C[C@H]1[C@@H]1CCCCN1C2 | inactive
3 | CCCN(CCC)[C@@H]1CCc2ccc(O)cc2C1 | inactive
4 | c1ccc2sc(C3(N4CCCCC4)CCCCC3)cc2c1 | inactive
5 | CC(=CCCC1=CCC(C2=CC(=O)OC2O)OC1O)CCC1=C(C)CCCC1(C)C (stereo not given) | inactive
6 | CC(C)N(CCNC(=O)CN1CCCC1=O)C(C)C | inactive
7 | CCN(CC)C(=O)c1ccc(C2=CC3(CCNCC3)Oc3cccc(O)c32)cc1 | inactive
8 | C[C@@H]1O[C@@H](O[C@@H]2C=C3CC[C@@H]4[C@@H](CC[C@]5(C)[C@H](c6ccc(=O)oc6)CC[C@@]45O)[C@@]3(C)CC2)[C@H](O)[C@H](O)[C@H]1O | inactive
9 | CC=C(C)C(=O)O[C@H]1C(C)=C2[C@@H]3OC(=O)[C@@](C)(O)[C@@]3(O)[C@@H](OC(=O)CCC)C[C@](C)(OC(C)=O)[C@@H]2[C@@H]1OC(=O)CCCCCCC | inactive
10 | CCCCOC(=O)c1ccccc1C(=O)OCc1ccccc1 | inactive
11 | CC[C@H]1C=CC=CC[C@@H](C)[C@H](O)[C@@](C)(O)C(=O)[C@@H](C)[C@H](O)[C@@H](C)C(=O)[C@@H](C)[C@H](O)[C@@H](C)C=CC(=O)O[C@@H]2[C@@H](C)[C@H](CC1)O[C@]1(CC[C@H](C)[C@H](C[C@@H](C)O)O1)[C@H]2C | inactive
12 | O=C(Nc1ccncc1)C(=O)c1cn(Cc2ccc(Cl)cc2)c2ccccc12 | inactive
13 | CC(=O)O[C@@]12CO[C@H]1C[C@H](O)[C@@]1(C)C(=O)[C@H](O)C3=C(C)[C@@H](O)C[C@@](O)([C@@H](OC(=O)c4ccccc4)[C@@H]21)C3(C)C | inactive
14 | CC(=O)[O][Hg][c]1ccccc1 | inactive
15 | CCOP(=O)(OCC)C(C)NC(=O)N(CCCl)N=O (stereo not given) | inactive
16 | Cc1nccc2c1[nH]c1ccccc12 | inactive
17 | CCCN(CCC)C1CCc2ccc(O)cc2C1 (stereo not given) | inactive
18 | COC(=O)[C@@H](N)CCCN=C(N)N[N+](=O)[O-] | inactive
19 | CCCN1CCO[C@@H]2c3cc(O)ccc3OC[C@@H]21 | inactive
20 | CCCN1CCO[C@@H]2c3cc(O)ccc3OC[C@H]21 | inactive

Row | Compound | Potency
21 | Cc1[nH]nc2ccc(-c3cncc(OC[C@@H](N)Cc4c[nH]c5ccccc45)c3)cc12 | inactive
22 | O=[N+]([O-])c1ncc[nH]1 | inactive
23 | CCNC(=O)C[C@@H]1N=C(c2ccc(Cl)cc2)c2cc(OC)ccc2-n2c(C)nnc21 | inactive
24 | CC[C@@H]1[C@@H](C)O[C@@](O)([C@@H](C)[C@H](O)[C@H](C)[C@H]2OC(=O)C=CC=C[C@@H](C)[C@@H]([C@@H](C)[C@@H](O)[C@H](C)[C@@]3(O)C[C@H](O[C@H]4C[C@H](O)[C@H](O)[C@H](C)O4)[C@H](CC)[C@@H](C)O3)OC(=O)C=CC=C[C@@H]2C)C[C@H]1O[C@H]1C[C@H](O)[C@H](O)[C@H](C)O1 | inactive
25 | C=C[C@@H]1CN2CCC1C[C@H]2[C@H](O)c1ccnc2ccccc12 (stereo not given in full) | inactive
26 | Nc1ccc(Sc2ccc(N)cc2)cc1 | inactive
27 | COc1cccc2c1[C@]13CCN(CC4CC4)[C@H](C2)[C@]1(OC)CCC(=O)C3 | inactive
28 | C[C@]12CCC(=O)C(O)=C1CC[C@@H]1[C@H]3CCC(=O)[C@@]3(C)CC[C@@H]12 | inactive
29 | CN[C@@H](C)[C@H](O)c1ccccc1 | inactive
30 | C[N+]1(C)C2CCC1CC(OC(=O)C(CO)c1ccccc1)C2 (stereo not given) | inactive
31 | O=c1[nH]c2ccc(Cl)cc2c(N[C@@H]2CN3CCC2CC3)c1-c1nc2ccccc2[nH]1 | inactive
32 | CCC(=O)O[C@@H]1C=C2CCC3C(CCC4(C)C3CC[C@@H]4OC(=O)CC)C2CC1 (stereo not given in full) | inactive
33 | CC1=C(C(=O)O)N2C(=O)[C@@H](N)[C@H]2SC1 | inactive
34 | O=C(N[C@@H](COc1ccc2[nH]c(=O)[nH]c2c1)c1ccccc1)c1cccn(Cc2ccc(F)c(F)c2)c1=O | inactive
35 | COc1cc([C@@H]2c3cc4c(cc3[C@@H](O)C3COC(=O)C32)OCO4)cc(OC)c1O (stereo not given in full) | inactive
36 | COc1ccc2c(c1)CN(C)CC2c1ccc(Cl)c(Cl)c1 (stereo not given) | inactive
37 | CC(O)CN1CCN(CC(=O)[O-])CCN(CC(=O)[O-])CCN(CC(=O)[O-])CC1.[Gd+3] (stereo not given) | inactive
38 | NC(=NCCC[C@H](N)C(=O)O)N[N+](=O)[O-] | inactive
39 | CC(Cc1ccc(O)cc1)NCC(O)c1cc(O)cc(O)c1 (stereo not given) | inactive
40 | c1ccc(CCCN2CCN(CCOC(c3ccccc3)c3ccccc3)CC2)cc1 | inactive
